The panel holds about 83,000 compounds, 20% with a hit somewhere; the sample as a whole holds those more often.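 Interpretation: 100, growth as untreated; towards 0, rising growth inhibition; 0, no net growth; 0 to -100, cell death. Compounds scoring below 10 were considered active.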 Unmarked numbers belong to inactive results. The source made the active and inactive calls.
Columns and labels:
Assay in all cases: NCI-60 one-dose screen, 48 h (100 = growth as untreated, 0 = no growth, -100 = all killed)
Details in all cases: 10 µM unless noted
[1] = test system: SK-MEL-2 melanoma
[2] = test system: EKVX NSCLC
[3] = test system: SN12C renal
[4] = test system: UO-31 renal
[5] = test system: TK-10 renal
[6] = test system: ACHN renal
[7] = test system: CAKI-1 renal
[8] = test system: CCRF-CEM leukemia
[9] = test system: MOLT-4 leukemia
[10] = test system: SR leukemia
[11] = test system: RPMI-8226 leukemia
[12] = test system: OVCAR-8 ovarian
[13] = test system: OVCAR-5 ovarian
[14] = test system: OVCAR-4 ovarian
[15] = test system: SK-OV-3 ovarian
[16] = test system: IGROV1 ovarian
[17] = test system: OVCAR-3 ovarian
[18] = test system: HS 578T breast
[19] = test system: NCI/ADR-RES ovarian
[20] = test system: A498 renal

| SMILES | growth [1] | growth [2] | growth [3] | growth [4] | growth [5] | growth [6] | growth [7] | growth [8] | growth [9] | growth [10] | growth [11] | growth [12] | growth [13] | growth [14] | growth [15] | growth [16] | growth [17] | growth [18] | growth [19] | growth [20] [%] |
| --- | --- | --- | --- | --- | --- | --- | --- | --- | --- | --- | --- | --- | --- | --- | --- | --- | --- | --- | --- | --- |
| Cc1cc(Nc2cccc(C(F)(F)F)c2)n2c(nc3ccccc32)c1C#N | 28.7% | 31.5% | 25.4% | 28.3% | 58.3% | 46.9% | 38.7% | 55.8% | 56.6% | 31.6% | 22.8% | 43% | 78% | 34.6% | 46.4% | 57.6% | 39.4% | 68.5% | 47.9% |  |
| Nc1nc(SN=Nc2ccc(S(N)(=O)=O)cc2)c2[nH]cnc2n1 | -3.49% (active) | 28.6% | 24.2% | 22.5% | -9.94% (active) | 15.9% | 1.85% (active) | -2.18% (active) | -1.6% (active) | 5.59% (active) | -15.3% (active) | 11.2% | 19.4% | 34.7% | 7.11% (active) | 39.8% | -13.7% (active) | 36.5% | 17.6% |  |
| NC(=O)CN1CCN(c2ccccc2Cl)CC1 | 92.4% | 108% | 109% | 82.7% | 116% | 103% | 96.4% | 115% | 111% | 99.5% | 108% | 122% | 99.9% | 124% | 103% | 108% | 116% | 102% | 108% |  |
| CCOC(=O)N1CCN(CCCCl)CC1 | 103% | 98.2% | 99% | 89.5% | 92.1% | 97.4% | 101% | 110% | 98.7% | 97.1% | 114% | 98.8% | 93.3% | 109% | 126% | 97.1% | 119% | 108% | 102% |  |
| FC(F)(F)c1cccc(Nc2ccccc2)c1 | 88.7% | 101% | 101% | 97.6% | 94% | 99.6% | 97.5% | 109% | 89.9% | 88.2% | 104% | 101% | 95.4% | 108% | 119% | 102% | 118% | 105% |  |  |
| CC(C)Cc1ccc(C(C)C(=O)NCc2c[nH]c3ccc(Cl)cc23)cc1 (stereo unspecified) | 92% | 85.9% | 94% | 65.4% | 107% | 86.6% | 81.7% | 73.8% | 65.6% | 80.5% | 78.5% | 93.4% | 98.9% | 88% | 98.9% | 86.9% | 95.5% | 82.8% |  |  |
| C=C(C)[C@H]1CC/C(C)=C/CC[C@]2(C)O[C@H]2CC/C(COC(=O)[C@@H](OC(C)=O)[C@H](NC(=O)c2ccccc2)c2ccccc2)=C\[C@@H]1O | 119% | 84.7% | 93.8% | 79.4% | 99.7% | 116% | 89.6% |  | 98.2% | 51.2% | 54.8% | 93.9% | 106% | 85.7% | 94.1% |  | 104% | 91% | 88.1% | 92.8 |
| C[C@H]1[C@H](C)CC[C@]2(CO)CC[C@]3(C)C(=CC[C@@H]4[C@@]5(C)CCCNC(C)(C)[C@@H]5CC[C@]43C)[C@H]12 | 13.1% | 19.4% | -1.54% (active) | 12.5% | 23% | -66.3% (active) | 16.4% | -34.7% (active) | -45.6% (active) | -49.9% (active) | -39.7% (active) | 9.93% (active) | 28.4% | 18.5% | 69.6% | -57.9% (active) | 6.84% (active) | 10.5% | 17.6% |  |
| COc1ccc(/C=N/C2=C(C#N)C(c3ccccc3[N+](=O)[O-])c3ccc4ccccc4c3O2)cc1 (stereo unspecified) | 92.8% | 72.1% | 91.6% | 64.8% | 182% | 90.8% | 68.3% | 106% | 89.5% | 89.4% | 90.3% | 95.1% | 105% | 91.5% | 101% | 54.6% | 77.4% | 95.3% | 95.8% |  |
| C=C1C(=O)O[C@H]2[C@H]1CC/C(COC(=O)NCCc1c[nH]c3ccc(Cl)cc13)=C\CC[C@@]1(C)O[C@@H]21 | -3.3% (active) | -85.8% (active) | -70.1% (active) | -99.7% (active) | -97.2% (active) | -100% (active) | -100% (active) | -18.3% (active) | -6.88% (active) | -4.62% (active) | -31.9% (active) | -43.6% (active) | -11.3% (active) | -80.8% (active) | 96.4% | -83.9% (active) | -96.4% (active) | 22.8% | 33.9% |  |
| COc1ccc(C2=C(c3ccccc3)c3ccc(OC(C)=O)cc3OC2(C)C)cc1 | 94.9% | 82.3% | 93% | 90.6% | 116% | 76.3% | 67.8% | 50.3% | 4.69% (active) | 41.2% | 32% | 125% | 85.3% | 88.2% | 116% | 96.7% | 85.1% | 104% | 77.2% |  |
| N#C/C(=C\c1ccc(Br)cc1)n1nnc2cccc(F)c21 | 22.3% | 61.8% | 4.62% (active) | 2.69% (active) | 15.6% | 20.2% | 18.2% | -2.73% (active) | 1.33% (active) | 10.1% | -19.6% (active) | 8.42% (active) | 10.5% | 17.5% | 78.3% | 4.13% (active) | -31.5% (active) | -11.1% (active) | 3.27% (active) |  |
| O=S(=O)(NCCCNc1nccc(-c2c(-c3cccc(O)c3)nc3occn23)n1)c1ccc(F)cc1 | 50.6% | 101% | 74.9% | 92.1% | 116% | 79.1% | 72.2% | 89% | 70% | 76.6% | 77% | 79% | 128% | 110% | 71.1% | 76.2% | 96.8% | 82.3% | 105% |  |
| O=C(Nc1nc2ccc(S(=O)(=O)Nc3ccc(C4(C(F)(F)F)CC4)cc3)cc2[nH]1)c1cnccn1 | 56.3% | 65.3% | 44.9% | 40.3% | 65.9% | 43.5% | 28.6% | 19.9% | 38.7% | 20% | 30.3% | 55.4% | 56.8% | 46.1% | 58% | 40.3% | -18.6% (active) | 17.6% | 21% |  |
| O=C(c1ccccc1)N1N=C(c2ccc(-n3ccc(C(F)(F)F)n3)cc2)CC1c1ccc[nH]1 (stereo unspecified) | 97.7% | 88.9% | 98.1% | 77.8% | 80.8% | 90.6% | 84.1% | 85.6% | 75.8% | 66.7% | 74.7% | 93.7% | 83.4% | 110% | 128% | 95.8% | 103% | 95.4% | 90.2% |  |
| Cc1ccccc1CNc1ccc(N2CCOCC2)cc1 | 102% | 104% | 96.3% | 107% | 95.3% | 108% | 99.1% | 112% | 101% | 86.3% | 110% | 96.3% | 103% | 87.7% | 131% | 108% | 101% | 108% | 99.2% |  |

— PubChem BioAssay (NCI)
